# Source: PubChem (National Center for Advancing Translational Sciences (NCATS))
# Sampled rows, rich in hits. Any-hit rate of the full collection: about 11%.
# FLuc inh: Firefly luciferase inhibition profiling of diverse chemical library using quantitative high-throughput screening | Luciferin 4-monooxygenase (Photinus pyralis), P08659 | purified P. pyralis luciferase, luminescence, biochemical | Potency, µM (series often up to 115 µM), usual class: inhibitors | 76,000 tested, 2.5% active; further: nearly all actives have a fitted effect of over 65% in size
# Target sequence (P08659 whole entry, looked up): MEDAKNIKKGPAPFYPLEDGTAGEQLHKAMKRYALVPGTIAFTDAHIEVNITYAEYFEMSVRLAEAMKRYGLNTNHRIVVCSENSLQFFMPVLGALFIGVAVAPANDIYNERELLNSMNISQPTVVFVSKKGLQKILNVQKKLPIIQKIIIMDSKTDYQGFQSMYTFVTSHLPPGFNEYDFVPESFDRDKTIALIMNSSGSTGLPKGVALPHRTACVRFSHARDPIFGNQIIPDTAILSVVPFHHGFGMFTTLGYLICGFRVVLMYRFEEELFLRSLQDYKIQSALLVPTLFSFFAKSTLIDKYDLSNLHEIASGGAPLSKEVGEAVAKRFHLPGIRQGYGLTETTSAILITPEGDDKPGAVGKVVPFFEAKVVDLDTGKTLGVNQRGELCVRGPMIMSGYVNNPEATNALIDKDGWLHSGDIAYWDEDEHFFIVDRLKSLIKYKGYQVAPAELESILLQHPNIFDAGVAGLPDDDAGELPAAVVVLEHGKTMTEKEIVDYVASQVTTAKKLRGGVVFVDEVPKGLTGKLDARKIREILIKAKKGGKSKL
#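 Inhibitors were tested against purified firefly luciferase in a biochemical, low-substrate format (both substrates at 10uM) and luminescence measured with a CCD imager.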
# 3T3 cytotox: Cytotoxic Profiling in NIH 3T3 Cell Line of Diverse Libraries Using Quantitative High-Throughput Screening; Potency, µM (top dose mostly 96.7 µM), without a hit: top-dose activity change, negative = cytotoxicity, hits mostly inhibitors; NIH 3T3 viability, CellTiter-Glo ATP luminescence, 48-72 h; AID 1345082, 2018; 94,000 tested, 4.3% active; further: nearly all actives have a fitted effect of over 55% in size
#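 First NIH 3T3 cells are plated at 400 cells/well; next compound is pinned in; then plates incubate 48 or 72 hr at 37 °C; finally CellTiter-Glo is added and luminescence read after 10 min.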
# HEK293 tox: Cytotoxic Profiling in HEK 293 Cell Line of Diverse Libraries Using Quantitative High-Throughput Screening. Potency, µM (titrated, usually from 115 µM), for the others: at the highest dose activity change, negative = cytotoxicity, hits mostly inhibitors. 94,000 tested, 6.6% active. HEK 293 viability, ATP luminescence (CellTiter-Glo), 48-72 h; further: nearly all actives have a fitted effect of over 60% in size
#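 ATP-coupled CellTiter-Glo luminescence served as viability read-out, recorded 10 min after reagent addition at room temperature. HEK 293 cells, 250 cells/well, had been incubated with pintool-transferred compound for 48 or 72 hr at 37 degree Celsius.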
# NPR1 antag: Natriuretic polypeptide receptor (hNpr1) antagonism - Primary qHTS; HEK293 hNpr1 GloSensor cGMP, ANP-stimulated luminescence; Atrial natriuretic peptide receptor 1 (Homo sapiens), P16066; AID 1347048, 2019; Potency, µM (highest dose often 46.3 µM), for inactives: at the top dose activity change, negative = inhibition, actives largely listed as inhibitors; 76,000 tested, 1.6% active; calls by dose curve; further: nearly all actives have a fitted effect of over 60% in size
#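 HEK293 cells stably expressing human Npr1 and cGMP GloSensor pGS-40F, loaded 2 h with 2% GloSensor reagent, given compound 30 min at room temperature. Luminescence read before and 20 min after 0.1 nM hNppA.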
# Starred values were filed as active, the others as inactive; i = inactive; ? = inconclusive; · = no result shown; ! = not confirmed by another sample; [ ] = remark or other dose. Unless noted, the call rests on the fitted dose curve; in most records, active means well fitted curve in the direction sought with a large enough effect; inconclusive means small, poorly fitted or top-dose-only effect, or another doubt; inactive means no such curve, though single readings can be large; an effect the other way counts as inactive or inconclusive. On the % scale 0 is the no-effect control and ±100 the full control effect; potency means the concentration at half of the fitted maximal effect.
SMILES,FLuc inh,3T3 cytotox,HEK293 tox,NPR1 antag
COc1cccc(-c2ccc(NC(=O)C3CCCN3Cc3cnn(C)c3)cc2)c1 (centres undefined),i,?,45µM*,-1%
CCCN1C(=O)CCc2cc(NC(=O)c3ccc4c(c3)OCO4)ccc21,32µM*,?,45µM*,-3%
O=C(NCc1ccc(F)cc1)c1cn2cc(-c3ccccc3)sc2n1,·,?,79µM*,·
COCCN1C(=O)[C@@H]2C[C@@H](CN2Cc2cccc(OC)c2)Oc2ccccc21,i,?,?,-14%[70.6 µM]
COc1cccc(-c2ccccc2NC(=O)C2CCN(Cc3ccccc3F)CC2)c1,i,45µM*,?,?
CC(C)NC(=O)c1cc(-c2ccsc2)c2nncn2n1,·,-26%[138 µM],-12%[172 µM],·
COc1cccc(-c2ccccc2NC(=O)C2CCN(CC=C(C)C)CC2)c1,i,20µM*,?,4%
COCCNC(=O)Cc1c[nH]c2ncc(-c3cccnc3)cc12,i,?,-22%[172 µM],3%[70.6 µM]
CC1=C(C(=O)OC(C)C)C(c2ccc(C)cc2)N2C(CC(=O)N3CCCCC3)=CSC2=N1 (centres undefined),i,?,?,-17%
O=C1CCN(CC(O)COCc2ccco2)c2ccccc2CCN1CC1CC1 (centres undefined),·,?,-26%[57.5 µM],·
O=C1CCN(C(=O)[C@@H]2CCCN2C(=O)Nc2ccc3c(c2)OCCO3)CCCCCCN1,i,-11%,i,3%
Cc1nn(-c2ccc(F)cc2)c(Oc2cccc(F)c2)c1CCC(=O)N1CCSCC1,i,?,35µM*,-17%
FC(F)(F)Oc1ccc(CN2CCC3(CC2)CC(c2cccc(C(F)(F)F)c2)=NO3)cc1,i,-30%,?,-14%
COc1ccc([C@H]2C[C@@H](O)[C@@H](O)[C@@H]2NCc2cccc(C(F)(F)F)c2)cc1,i,?,?,-5%[70.6 µM]
Cc1ccc(-c2cccc(CN3CCCC3C(=O)N3CCCCC3)c2)cc1Cl (centres undefined),·,32µM*,32µM*,·
O=C1CN(Cc2cccc(-c3ccsc3)c2)CCN1c1cc(Cl)ncn1,i,?,79µM*,-12%
c1ccc(OCc2noc(-c3ccc(NC4CCSC4)nc3)n2)cc1 (centres undefined),?,?,?,-12%
O=c1c2nc(-c3ccc(F)cc3)ccc2ncn1Cc1ccccn1,i,?,-16%[172 µM],9%[70.6 µM]
O=C(NCC1CCOCC1)Nc1cc(F)c(F)c(F)c1,i,-16%,-5%,1%
CCCn1c(C)cnc1CCNC(=O)CCC1CCCC1,i,-2%,-6%,4%
O=C(CCC[C@@H]1[C@H]2CCCN3CCC[C@@H](CN1S(=O)(=O)c1cccc(F)c1)[C@@H]23)N1CCOCC1,i,i,-6%,1%
Cc1ccc(OCCC2CCN(C(=O)Cc3c[nH]c4ccccc34)C2)cc1 (centres undefined),i,?,35µM*,?
COCCNC(=O)[C@@H]1Cc2cn(Cc3cccnc3)c3cccc(c23)[C@H](CC(C)C)N1,i,?,45µM*,-3%[70.6 µM]
CN(Cc1ccccc1)C(=O)C[C@@H]1CCNC[C@@H]1Cc1cc(-c2ccccc2)on1,i,10µM*,25µM*,-30%[70.6 µM]
C[S+](=O)([O-])NC1CCCN(c2ccnc3ccnn23)C1 (centres undefined),·,5%[138 µM],3%[172 µM],·
SMILES,FLuc inh,3T3 cytotox,HEK293 tox,NPR1 antag
C[C@H]1[C@@H]2[C@@H](O)C([C@H](C)C(=O)NCc3ccc(F)cc3)CC[C@@]2(C)CC[C@@H]1NC(=O)c1cnccn1 (some centres undefined),i,-22%,-29%,1%
CNC(=O)c1cccc(-c2cnc3[nH]cc(CC(=O)Nc4ccccc4Cl)c3c2)c1,?,?,89µM*,1%[70.6 µM]
O=C(Nc1nccs1)c1ccc2c(c1)OCCN(C1CCC1)C2,22µM*,?,?,-3%[70.6 µM]
COc1ccc(OCc2nc(C3CN(C(=O)Cc4c[nH]c5ccccc45)C3)no2)cc1,i,?,45µM*,?
CCN(CC)C(=O)C[C@@H]1CCNC[C@@H]1Cc1cc(-c2ccccn2)on1,i,-25%[174 µM],1%[172 µM],-4%[70.6 µM]
CC(=O)NCCNC(=O)C[C@@H]1CCNC[C@@H]1Cc1cc(-c2ccccc2)on1,i,i,i,-1%[70.6 µM]
Cc1c(-c2ccccc2F)[nH]c2ccc(CNC(=O)C3CCNC3)cc12 (centres undefined),20µM*,?,?,-18%
